Assay results taken from PubChem BioAssay AID720504 (National Center for Advancing Translational Sciences (NCATS), 2013).
Among all 360,000 compounds or so, about 10,000 (2.8%) were called active. About 4% were inconclusive and are not listed. Shown is part of a subset that was picked to be rich in actives. A number with no mark means an inactive call. Calls come from the whole dose curve; as a rule, active = well fitted inhibition curve with a large enough effect; inconclusive = small, poorly fitted or top-dose-only effect; inactive = flat fitted curve, though single readings scatter.

target: Serine/threonine-protein kinase PLK1 (Homo sapiens) (UniProt P53350); test: qHTS for Inhibitors of PLK1-PDB (polo-like kinase 1 - polo-box domain): Primary Screen; conditions: Plk1 PBD binding of FITC phosphopeptide, fluorescence polarization; note: nearly all actives have a fitted effect of over 65% in size; for max response, negative = inhibition: series mostly up to about 57 µM
Sequence (P53350 whole entry, looked up, the tested form may be a part): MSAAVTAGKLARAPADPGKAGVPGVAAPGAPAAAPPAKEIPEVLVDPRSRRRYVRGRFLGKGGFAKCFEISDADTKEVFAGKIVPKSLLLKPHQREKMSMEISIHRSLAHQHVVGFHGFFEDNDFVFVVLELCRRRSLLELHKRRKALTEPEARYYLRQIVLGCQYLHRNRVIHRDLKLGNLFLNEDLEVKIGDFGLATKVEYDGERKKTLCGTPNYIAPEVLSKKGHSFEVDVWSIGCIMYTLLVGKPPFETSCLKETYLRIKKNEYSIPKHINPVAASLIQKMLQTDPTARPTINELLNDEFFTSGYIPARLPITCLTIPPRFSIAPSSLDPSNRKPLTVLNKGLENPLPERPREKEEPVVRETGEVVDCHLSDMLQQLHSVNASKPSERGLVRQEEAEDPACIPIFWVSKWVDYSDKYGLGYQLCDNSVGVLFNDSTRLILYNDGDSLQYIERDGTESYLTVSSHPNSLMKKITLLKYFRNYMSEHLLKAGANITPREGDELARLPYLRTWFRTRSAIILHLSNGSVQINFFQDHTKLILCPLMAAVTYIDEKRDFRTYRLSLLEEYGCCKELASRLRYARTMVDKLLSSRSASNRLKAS
% is set by controls: 0 for no effect and ±100 for the full control effect; potency is the fitted concentration of half-maximal effect.

SMILES | max response, negative = inhibition [%] | Potency
Cc1cc(NC(=O)CCC(=O)N(c2cccc(F)c2)C(C(=O)NC2CCCC2)c2ccncc2)no1 (stereo not given) | -7.93 | 
COc1cccc(-c2cc(NC(C)=O)c3ncc(-c4cccc(C(C)=O)c4)n3c2)c1 | -19.9 | 
CCCC(=O)N1CCC1(C)C(=O)NCc1ccc(SC)cc1 (stereo not given) | 4.65 | 
Clc1c(OCCCn2ccnc2)ccc2ccccc12 | -25.1 | 
C=CCn1c(SCc2ccccc2)nc2c1c(=O)[nH]c(=O)n2C |  | 26.7 µM (active)
Brc1ccc(-c2nn[nH]n2)cc1 |  | 23.8 µM (active)
O=S(=O)(NC1CCCCC1N1CCC(O)CC1)c1ccc(Cl)cc1 (stereo not given) | -6.48 | 
CC1(C(=O)NS(=O)(=O)c2cccc(OC(F)F)c2)CCN1C(=O)C1CC1 (stereo not given) | 3.22 | 
C[C@H]1CCC(=O)N([C@H](CSc2ccccc2)Cc2ccccc2)CC1 | -3.56 | 
Cc1nn(-c2ccccc2)c(Cl)c1/C=C/C(=O)c1ccc(O)cc1 | -17.2 | 
C[C@H]1CN(c2ccc(Br)cc2)C(=O)[C@@H]1CC(=O)Nc1ccc(Br)cc1 | 1 | 
CCCCNC(=O)C1CCC(CNS(=O)(=O)c2ccc(NC(C)=O)cc2)CC1 (stereo not given) | -1.34 | 
CC(C)Oc1cc(F)ccc1-c1cc(C(=O)Nc2cccc(Cl)c2)[nH]n1 | -2.39 | 
O=C1NC[C@H](Cc2ccc(O)cc2)N(C[C@@H]2CCCN2C[C@H](Cc2ccccc2)N2C[C@H](Cc3ccccc3)N(CC3CCCCC3)C(=O)C2=O)C1=O | -9.78 | 
COc1ccc(OC)c(CN2C(=O)CCC2(C)c2nnnn2Cc2ccccc2)c1 (stereo not given) | -0.666 | 
Cc1cc(C)c(C=NNc2nc3c([nH]2)c(=O)n(C)c(=O)n3C)c(C)c1 | -11.3 | 
COCc1cccc(-c2csc(C(O)c3ccc(F)cc3)n2)c1 (stereo not given) | -9.74 | 
COCCNC(=O)C1CCCN(Cc2ccccc2Cl)CC1 (stereo not given) | -4.77 | 
COc1ccc(/C=C(\C#N)C(=O)OCC(=O)N(C)C2CCS(=O)(=O)C2)cc1 (stereo not given) | -10.5 | 
Nc1cccc(OCCCCCOc2cccc(N)c2)c1 | 1.62 | 
O=C(CCN1CCN(c2ccccc2)CC1)NNC(=S)Nc1ccccc1 | 2.64 | 
O=C(/C=C/[C@H]1O[C@@H](n2ccc(=O)[nH]c2=O)[C@H](O)[C@@H]1O)NCc1ccccn1 | 0.76 | 
Cc1ccccc1CSc1nnc(-c2ccccc2)c(=O)[nH]1 | -22.2 | 

SMILES | max response, negative = inhibition [%] | Potency
CC(C)(C)NC(=O)NC(=O)COC(=O)C1c2ccccc2Oc2ccccc21 | -13.1 | 
COC(=O)c1ccc2nc(-c3cccc(Br)c3)c(Cc3ccc(OC)cc3C)n2c1 | -4.35 | 
CCn1c(C(C)NC(=O)c2ccc(C)cc2)n[nH]c1=S (stereo not given) | -15.1 | 
COc1ccc(C(C(=O)NCc2ccccc2)n2c(=O)c(-c3ccccc3)nc3ccccc32)cc1 (stereo not given) | -13.5 | 
COc1ccc(C(=O)N2CCCCC2C(=O)Nc2ccc(-n3nc(C)cc3C)cc2)o1 (stereo not given) |  | 23.8 µM (active)
COc1ccc(S(=O)(=O)N2CCCCCC2)cc1C(=O)N(C)Cc1cccc(OC)c1OC | -7.8 | 
COc1ccc(N2CCN(C(=S)Nc3ccc(S(N)(=O)=O)cc3)CC2)cc1 |  | 13.4 µM (active)
C[C@@H]1CN([C@H](C)CO)S(=O)(=O)c2ccc(C#CC3CCCCC3)cc2O[C@H]1CN(C)C(=O)Cc1ccncc1 | 8.88 | 
CC(=O)N1CC[n+]2c(-c3ccc([N+](=O)[O-])cc3)csc21 |  | 9.47 µM (active)
Nc1nc2ncccn2c1-c1ccccc1 | -5.06 | 
CNc1cncc(-c2ccc(NS(C)(=O)=O)cc2)n1 | 6.53 | 
C[C@H](CO)N1C[C@H](C)[C@@H](CN(C)C(=O)C2CCCCC2)OCc2cnnn2CCCC1=O | -18.4 | 
CC(=O)Nc1cccc(Nc2ccc(C#N)cc2)c1 | 0.998 | 
CCC(Oc1ccccc1)C(=O)NCc1cccnc1 (stereo not given) |  | 18.9 µM (active)
CC(C)N(C(=O)COC(=O)c1ccccc1C(=O)N1CCN(c2ccc(F)cc2)CC1)C(C)C | -8.86 | 
COCCCNC(=O)c1cccc2c(-c3ccc(O)c(OC)c3)coc12 | -12.1 | 
COc1cc(C(=O)N2CCOC23CCN(Cc2ccccc2)CC3)cc(OC)c1OC | 1.8 | 
CC1(C(=O)NS(=O)(=O)c2ccccc2)CCN1C(=O)C/C=C/c1ccccc1 (stereo not given) | -21.1 | 
NS(=O)(=O)c1ccc(CNC(=O)c2cnccn2)cc1 |  | 16.8 µM (active)
O=C(NC1Cc2ccccc2C1)c1cc(COc2cccc(C(F)(F)F)c2)on1 | -5.34 | 
Cc1ccc(S(=O)(=O)/N=C(/Nc2ccc3[nH]c(=O)[nH]c3c2)c2ccccc2)cc1 | -15.4 | 
COc1ccc(NC(=O)N(C)C[C@@H]2OCc3cn(nn3)CCCC(=O)N([C@H](C)CO)C[C@H]2C)c(OC)c1 | -13 | 
Cc1cccc(C)c1NC(=S)N1CCCCCC1 | -6.23 | 

SMILES | max response, negative = inhibition [%] | Potency
COc1ccc(C)cc1NC(=S)N1CCOCC1 | -2.89 | 
COc1cccc(-c2nc3nc(C)cc(C)n3c2NC2CCCCC2)c1 | -13.3 | 
Cc1ccccc1C(=O)Nc1ccccc1NC(=O)c1ccccc1C | -16.3 | 
Nc1[nH]c(C(=O)c2ccccc2)c(-c2ccc(Br)cc2)c1C(=O)NC1CC1 | -9.8 | 
CCCNC(=O)C1(C)CCN1C(=O)C1(c2ccccc2)CC1 (stereo not given) | -4.48 | 
O=Nc1c(O)cc(O)c2ccccc12 | -5.49 | 
CN(C)CCNC(=O)c1cccc(-c2cnc3c(NC=O)cc(-c4cccc(C(F)(F)F)c4)cn23)c1 | -13.6 | 
CCOc1ccc(N(CC)S(=O)(=O)c2cccc3nsnc23)cc1 | -8.88 | 
CC1C(=O)N(Cc2cn(Cc3ccco3)nn2)CCS(=O)(=O)N1Cc1ccc(-c2cccc(CO)c2)cc1 (stereo not given) | -3.83 | 
COc1ccc(NC(=O)CCCOc2ccc(C(C)=O)cc2)cc1S(=O)(=O)N1CCCCC1 | 2.7 | 
O=C(Oc1ccc(Br)cc1C(=S)N1CCOCC1)c1cccc([N+](=O)[O-])c1 |  | 11.9 µM (active)
CCOC(=O)c1cc2n(c1N)-c1ccccc1C2=O |  | 2.67 µM (active)
COCCNC(=O)CSc1nc(N)c(NC(=O)c2ccco2)c(=O)[nH]1 | -1.47 | 
COc1ccccc1-n1c(SCC(=O)Nc2ccc(Cl)cc2)nc(O)c(Cc2ccccc2)c1=O | -10.5 | 
COc1ccc(-c2cc(C(=O)N3CCN(c4ccc(F)cc4)CC3)no2)cc1 | -9.29 | 
COc1ccccc1CC1(C)C(=O)Nc2ccc(OC(F)(F)F)cc21 (stereo not given) | -13.6 | 
Cc1nc2c(OCc3ccc(Cl)cc3)cccn2c1N(C)Cc1cccs1 | -7.96 | 
O=C(NC(=S)Nc1ccccc1C(=O)O)c1ccc(-c2ccc(Br)cc2)o1 |  | 13.4 µM (active)
COC(=O)[C@@]12C[C@@H](CC(=O)N3CCC(c4ccccc4)CC3)C(=O)N(Cc3ccccc3)C1=CCC(C)(C)C2 | -1.16 | 
CCN1CCN(CCNC(=O)c2ccc3c(c2)NC(=O)/C(=C\c2cccc(Cl)c2)S3)CC1 | -9.11 | 
COc1cccc(CNc2nc(NCc3cccs3)nc3ccsc23)c1 | -6.78 | 
CN(C)CCN1CCN(c2cc(-c3cccc(Cl)c3)nc3ccnn23)CC1 | -12.4 | 
Cc1ccc(N2CCN(C(=O)c3cccs3)CC2)c(C)c1 | -4.91 | 

SMILES | max response, negative = inhibition [%] | Potency
CCCCNC(=O)C[C@@H]1C[C@@]2(C(=O)OC)CC(C)(C)CC=C2N(Cc2ccco2)C1=O | 0.813 | 
O=C(O)CC1=C(Nc2ccccc2)C(=O)N(c2ccccc2)C1c1ccc(Cl)cc1 (stereo not given) | -11.1 | 
O=C(c1ccc(Oc2ccc(Cl)cc2)c([N+](=O)[O-])c1)N1CCCC1 | -8.04 | 
CCC(C(=O)NC(C)(C)C)n1c(-c2ccccc2)nc2ccccc21 (stereo not given) | 0.0436 | 
O=C(NCc1ccccc1Cl)c1csc([C@@H]2O[C@H](CO)[C@@H](O)[C@H]2O)n1 | -2.33 | 
Cc1sc(NC(=O)C2C3CCC(O3)C2C(=O)O)c(C(=O)OC(C)C)c1-c1ccc(Cl)cc1 (stereo not given) |  | 7.52 µM (active)
Cc1ccc(N(C(=O)C(F)(F)F)C(C(=O)NC2CCCCC2)c2ccncc2)cc1C (stereo not given) |  | 11.9 µM (active)
O=C(Nc1cccc([N+](=O)[O-])c1)Nn1cnnc1 | -2.87 | 
Cc1ccc(Cn2c(C)c(C(=O)NCc3ccccc3C(F)(F)F)sc2=O)cc1 | -12.2 | 
COC(=O)[C@@]1(Sc2ccc(C)cc2)CC(=O)N(c2cccc(SC)c2)[C@@H]1c1ccccc1 | -14.8 | 
CC1(C(=O)NS(=O)(=O)c2ccccc2Cl)CCN1C(=O)c1cccc(F)c1 (stereo not given) | -14.1 | 
O=C(Nc1nnc([C@H]2C[C@H](O)[C@@H](CO)O2)s1)c1cccc(Cl)c1 | -11.4 | 
Cc1nn(-c2ccccc2)c(C)c1C(=O)OCC(=O)NC(=O)NC1CCCCC1 |  | 21.2 µM (active)
Cc1cccc(-c2cnc(C(O)c3cc(C)cc(C)c3)[nH]2)c1 (stereo not given) | -12 | 
COc1ccccc1CNC(=O)c1ccc(CS(=O)(=O)c2ccccc2)o1 | -4.65 | 
Nc1nc2c(Br)ccc(Br)c2cc1C(=O)NCCc1ccccc1 | -9.21 | 
C/C(COc1ccccc1)=N\NC(=O)c1nnn(-c2nonc2N)c1-c1ccc(C)cc1 | -7.46 | 
COCCCNC(=O)Cn1c(=O)n(Cc2ccccc2Cl)c(=O)c2cc(OC)c(OC)cc21 |  | 29.9 µM (active)
CN(C)c1nc(=Nc2cccc(Cl)c2)ss1 |  | 6.7 µM (active)
O=C(NC1CCN(C(=S)NCc2ccco2)CC1)c1ccc(F)cc1 |  | 23.8 µM (active)
O=C(OC1CC2CC1[C@H]1CCCCN1C2=O)N1CCOCC1 (stereo not given in full) | -1.86 | 
